KB-V1 MDR tox: qHTS assay for MDR1-selective chemotherapeutics: Primary screen using the drug-selected MDR subline cells KB-V1; 3.4% of 400,000 active; AID 1347076, 2019; Potency, µM (series often up to 46.1 µM), most hits filed as cytotoxic; KB-V1 MDR cells viability, CellTiter-Glo, 72 h; note: nearly all actives have a fitted effect of over 60% in size
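KB-V1 MDR subline cells in DMEM (phenol-red free, 10% FBS) exposed to compounds in qHTS concentration series for 72 h at 37 degrees C. Viability read by CellTiter-Glo luminescence; concentration-effect curves fitted after normalization and correction.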
ATXN viability: Viability Counterscreen for Primary qHTS for Inhibitors of ATXN expression. S2 cells (HEK-293 line with an ATXN2-luciferase reporter) viability, CellTiter-Fluor protease fluorescence, 24 h. Potency, µM (titrated, usually from 56.7 µM), actives largely listed as cytotoxic. 0.49% of 400,000 active; note: nearly all actives have a fitted effect of over 40% in size
KB-3-1 tox: qHTS assay for MDR1-selective chemotherapeutics: Primary screen using the parental adenocarcinoma cell KB-3-1; 1.4% of 400,000 active; Potency, µM (titrated, usually from 46.1 µM), most hits filed as cytotoxic; KB-3-1 viability, CellTiter-Glo ATP luminescence, 72 h; note: nearly all actives have a fitted effect of over 60% in size
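Here the drug-naive KB-3-1 line serves as comparator for MDR sub-line selectivity; cells received compound titrations, 72 h at 37 °C, then CellTiter-Glo readout.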
HT1080NT lethal: qHTS for induction of synthetic lethality in tumor cells producing 2HG: qHTS for the HT-1080-NT fibrosarcoma cell line. HT-1080-NT fibrosarcoma viability, CellTiter-Glo ATP luminescence, 48 h. Potency, µM (titrated, usually from 46.1 µM), hits mostly cytotoxic. 1.6% of 360,000 active. AID 686970, 2013;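 note: NT is the 2HG producing partner of a matched IDH1 knockdown line; nearly all actives have a fitted effect of over 55% in size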
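HT-1080-NT fibrosarcoma cells (2HG-overproducing), 750 cells/well in RPMI with 5% FBS, dosed after 2 h and incubated 48 h at 37C. CellTiter-Glo luminescence normalized to DMSO and no-cell wells; concentration-response curves fitted and classed.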
ATXN2 expr inh: Primary qHTS for Inhibitors of ATXN expression; HEK-293 ATXN2-luciferase reporter, luminescence, 24 h; Potency, µM (highest dose often 57 µM), hits mostly inhibitors; 0.72% of 360,000 active; note: nearly all actives have a fitted effect of over 55% in size
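ATXN2-luciferase reporter cells (luciferase flanked by upstream and downstream ATXN2 gene portions) were treated 24 h at 37 °C with compounds at up to 57 uM. SteadyGlo luminescence gave expression; GF-AFC fluorescence gave viability.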
HT1080 IDH1KD tx: qHTS for induction of synthetic lethality in tumor cells producing 2HG: qHTS for the HT-1080-IDH1KD cell line. HT-1080 IDH1 knockdown viability, ATP luminescence, 48 h. Potency, µM (titrated, usually from 46.1 µM), most hits filed as cytotoxic. 2% of 360,000 active
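After a 2 h attachment period, IDH1KD HT-1080 cells took pin-transferred compound for 48 h at 37 °C; ATP-based luminescence after 10 min room-temperature reagent incubation reported viability.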
Numbers stand for hits; 0 = inactive; ? = inconclusive; - = no result shown; ! = not active in a repeat; [ ] = another dose, or the depositor's remark. Most compounds without a hit are left out; they make up all but 6.2% or so of the library. Calls come from the whole dose curve; as a rule, active = well fitted curve in the direction sought with a large enough effect; inconclusive = small, poorly fitted or top-dose-only effect, or another doubt; inactive = no such curve, though single readings can be large; an effect the other way counts as inactive or inconclusive.

SMILES	KB-V1 MDR tox	ATXN viability	KB-3-1 tox	HT1080NT lethal	ATXN2 expr inh	HT1080 IDH1KD tx
Cn1cc(S(=O)(=O)N2CCOCC2)cc1C(=O)Nc1cccc(C#N)c1	0	0	0	-	0	-
COc1cccc(C2=NOC(C(=O)NCc3ccc(F)cc3)C2)c1 (centres undefined)	?	0	0	0	0	?
CCOc1ccc(C(=O)c2ccccc2C(=O)O)cc1OCC	?	0	0	0	0	0
Cc1ccccc1NC(=O)Cn1c(=O)n(CCC(=O)N2CCc3ccccc3C2)c(=O)c2ccccc21	0	0	0	-	0	-
COc1cccc(C(=O)Nc2c3c(nc4c2CCC4)CCCC3)c1	14.6µM	0	0	0	0	0
N#Cc1ccc(-c2ccc(OCC(=O)NCCc3ccccc3)cc2)cc1	5.2µM	0	0	0	0	0
Cc1cccc(NC(=O)C(=O)NCC(c2cccnc2)N2CCc3ccccc3C2)c1C (centres undefined)	0	-	?	-	-	-
COc1ccc(OC)c(NC(=O)c2cc3n(n2)C(C(F)(F)F)CC(c2ccc4c(c2)OCO4)N3)c1 (centres undefined)	12µM	0	?	?	?	?
Cc1cccc(CNS(=O)(=O)c2ccc3[nH]c(=O)ccc3c2)c1	0	0	0	-	0	-
CN(Cc1ccon1)C(=O)c1cnn(-c2nccc(-c3ccc4c(c3)OCO4)n2)c1C1CC1	-	0	-	-	-	-
COCCCn1[nH]c2c3c(ccc2c1=O)C(=O)c1ccccc1C3=O	15µM	0	?	?	0	?
O=C(Nc1ccc(F)cc1)Nc1sccc1-c1nc2ccccc2s1	0	?	0	16µM	0	18µM
O=C1CN(C(=O)CSc2nc3cc(Cl)ccc3c(=O)n2Cc2ccccc2)c2ccccc2N1	0	0	0	0	0[11.3 µM]	0
COc1ccc(CNC(=O)c2cn(Cc3ccc(S(=O)(=O)N(C)C)cc3)c(=O)s2)cc1	23µM	0	?	0	0	?
O=C(NCCc1nnc2n1CCN(Cc1ccc(F)c(F)c1)CC2)c1ccoc1	-	0	-	-	-	-
Oc1ccc(/C=N/Nc2nccnc2Cl)cc1	?	0	16µM	16µM	0	26µM
O=C(NC1CCCC1)C(c1ccc(F)cc1)N(Cc1ccccc1Cl)C(=O)CCl (centres undefined)	14.6µM	0	?	?	0	?
CN(CC(=O)Nc1ccc(Cl)c(C(F)(F)F)c1)CC(=O)NC1CCCCC1	0	0	0	0	?	0
COc1cccc(NC(=O)N2CCc3nc(NCc4cccc(Oc5ccccc5)c4)ncc3C2)c1	?	0	8.2µM	?	0	?
Cc1c(C(=O)N2CCN(Cc3ccccc3)CC2)sc2ncnc(N3CCOCC3)c12	18.4µM	0	0	0	0	0
Cc1ccccc1CNC(=O)C(=O)NCC(c1ccc2c(c1)OCO2)N1CCOCC1 (centres undefined)	0	0	0	-	0	-
O=c1cc(-c2ccccc2)cc(-c2ccccc2)n1O	0	16µM	0	0	14µM	?
O=C(COC(=O)c1ccc(N2CCOCC2)c([N+](=O)[O-])c1)Nc1ccc2c(c1)OCO2	8.2µM	?	?	?	0	0
Cc1ccc(C)n1-c1ccc(C(=O)Nc2ccccc2)cc1	0	0	0	0	-	0
O=[N+]([O-])c1ccc(Sc2cccc3cccnc23)c([N+](=O)[O-])c1	0	6.31µM	?	?	?	0
SMILES	KB-V1 MDR tox	ATXN viability	KB-3-1 tox	HT1080NT lethal	ATXN2 expr inh	HT1080 IDH1KD tx
O=C(c1[nH]nc2c1CCc1ccccc1-2)N1CCN(Cc2ccc3c(c2)OCO3)CC1	?	0	12µM	?	0	?
COCCn1c(SCC(=O)Nc2ccccc2OC)nnc1-c1ccco1	0	0	0	0	0	0
CCc1nnc(NC(=O)c2cc(=O)c3cc(C)c(C)cc3o2)s1	?	0	0	-	0	-
CC(=O)Nc1ccccc1OCc1cc(=O)n2c3c(sc2n1)CCCC3	?	0	0	-	0	-
O=C1OC(c2ccccc2)C2(CCCC2)C(=O)C12CCCC2 (centres undefined)	0	0	0	0	0	0
CCc1ccccc1NC(=O)CC(c1ccc(OC)cc1)n1cccc1 (centres undefined)	7.3µM	0	0	0	0	0
O=C(Nc1nnc(S(=O)(=O)N2CCc3ccccc32)s1)c1cccc(Cl)c1	?	0	0	-	?	-
O=C1NC[C@H](c2ccccc2)OC(=O)[C@@H](Cc2ccc(F)cc2)C/C=C\C[C@H]1CC(=O)N(CCO)Cc1ccccc1	0	?	0	?	0	?
CC(=NNc1nc2ccccc2s1)c1ncccn1	1.3µM	1.4µM	2.3µM	?	?	1.2µM
CCn1nc(C)c(CN2Cc3ccccc3OC(c3ccccc3OC)C2)c1C (centres undefined)	-	0	-	-	-	-
CC1(C(=O)NCc2cccc(C(F)(F)F)c2)CCN1Cc1ccc(-c2ccccc2)o1 (centres undefined)	?	0	0	?	?	?
O=S(=O)(c1ccccc1Cl)N1CCN(c2nc(-c3ccccc3)nc3ccccc23)CC1	?	-	0	-	-	-
CN1CCC=C(C(=O)N2c3ccccc3Sc3ccc(Cl)cc32)C1	0	?	?	?	?	16µM
CCCNC(=O)CNC(=S)N(Cc1cc(OC)c(OC)c(OC)c1)C1CCCC1	16µM	0	0	0	0	0
CCN(CC)CCOC(=O)c1ccc(N/C=C(/C#N)c2nc(-c3ccc(OC)c(OC)c3)cs2)cc1	0	0	0	23.1µM	0	0
COc1cc(=O)n2c(c1C(=O)NC(C)c1ccco1)CCN(C(=O)c1[nH]c(C)cc1C)CC2 (centres undefined)	-	0	-	-	-	-
O=C(Cc1ccc(Cl)cc1)N/N=C/c1ccc(O)c(O)c1	?	?	?	0	-	0
COc1ccc(C(=O)Nc2ccc3c4c(cccc24)CC3)cc1	13µM	?	0	0	0	?
CC(=NNC(=O)c1ccncc1)c1ccc(O)cc1O	0	0	?	0	14µM	?
Clc1ccc(NCc2cccnc2)cc1	0	0	0	0	0	0
N=c1c2c(-c3ccccc3)c(-c3ccccc3)n(Cc3ccco3)c2ncn1CCCN1CCOCC1	21µM	0	21µM	?	0	13µM
CCOC(=O)N1CCC(NC(=O)c2cc(COc3ccccc3SC)on2)CC1	9.2µM	0	0	0	0	?
Cn1c(SCC(=O)N2CCCc3ccccc32)nnc1-c1cccs1	0	0	0	0	0	0

Screening data: PubChem, National Center for Advancing Translational Sciences (NCATS)
